Shn3 inh set2: reduction of Shn3 3'UTR firefly luciferase signal, primary screen, Schnurri-3 inhibitor project, cell-based, Clone20 osteoblasts, set 2; Clone20 osteoblast Shn3 3'UTR firefly luciferase, 24 h; inhibition, % at 12.5 µM; 360,000 compounds, 0.52% hits;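 active means mean inhibition of at least 75% with every replicate also reaching 75%; inconclusive means mean inhibition at least 75% but some replicate below; inactive means mean inhibition below 75%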;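 further: 0% = median of neutral control wells and 100% = pilot-screen positive control compound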
Beta apoptosis: inhibitors of cytokine-induced beta cell apoptosis, primary screen, luminescence. 300,000 compounds, 0.8% hits. INS-1E cytokine-induced death, ATP luminescence, 48 h; percent of positive-control rescue, neutral wells zero. protection from apoptosis, % (no concentration beside the values). AID 435005, 2010;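 active means Every replicate reaches about 75%, or at least half do and their mean reaches it too, limit read from the data; inconclusive means At least half of replicates reach the limit but their mean does not; inactive means Under half of replicates reach the limit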;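 further: 0% = cytokine-treated negative control wells and 100% = positive control rescue; higher means more ATP so stronger rescue from cytokine killing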
Calb FLC: C. albicans growth inhibition with fluconazole, primary screen, CaCi-2 strain, Alamar Blue fluorescence; C. albicans CaCi-2 (fluconazole-resistant clinical isolate) + fluconazole, 48 h; growth inhibition, % (test concentration not listed); 300,000 compounds, 0.57% hits; AID 1979, 2009;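 active means growth inhibition above about 58% in most replicates, limit read from the data, passing the limit was not always enough; inconclusive means exactly half the replicates above a set limit; inactive means most replicates below a set limit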;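 further: all wells also contain fluconazole at 8 µg/ml as a sub-toxic cotreatment; 0% = median of DMSO wells and 100% = median of geldanamycin control wells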
PfHsp90 set2: growth inhibition of PfHsp90-expressing yeast, primary screen, antimalarial PfHsp90 inhibitor project, S. cerevisiae, BacTiter-Glo luminescence, single point, set 2 | BacTiter-Glo ATP, 48 h; yeast lacking PDR1 and PDR3 efflux regulators | AID 504621, 2011 | inhibition, % at 9.4 µM | 310,000 compounds, 0.32% hits;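 active means every replicate shows inhibition above about 80%, whatever the replicate mean, limit read from the data; inconclusive means mean inhibition reaches the set limit but some replicate falls short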;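 further: 0% = DMSO neutral controls and 100% = 20 µM radicicol positive controls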
CSC inhib: cancer stem cell viability inhibitors, primary screen, luminescence | cancer stem cell-like cells viability | inhibition, % at 7.5 µM | 300,000 compounds, 1.1% hits; in the data active means inhibition above about 75%; inconclusive means no clear call, values can overlap the other calls; tested in HMLE shEcad cells
Starred values were filed as active, the others as inactive; ? = inconclusive; nt = not tested or not shown. Sampled rows, rich in hits. Any-hit rate of the full collection: about 2.2%.

SMILES	Shn3 inh set2	Beta apoptosis	Calb FLC	PfHsp90 set2	CSC inhib
N#Cc1c(NCc2ccccc2)ccnc1NCc1cccnc1	84.6*	32.2	9.6	nt	-5.4
Cc1nc2c(C)c(C)c(C)c(C)c2nc1C	11.9	1.6	-2.5	nt	-1.8
COc1ccc(-c2nc3ccccc3n2Cc2ccccc2)cc1	3.2	-3.9	-3.0	-14.8	-5.1
C=C1CCc2c([nH]c3ccc(OCC(C)C)cc23)C1=O	81.5	139.4*	3.9	-8.0	86.7*
CCC(=O)N(C1=C(NC)C(=O)c2ccccc2C1=O)C(C)C	-18.3	45.4	17.7	6.7	-2.7
Cc1[nH]c2ccccc2c1CN1CCN(c2ccccn2)CC1	nt	92.3*	10.5	-17.7	-10.0
Cc1cc(/C=C2/SC(=S)N(c3cccc(Cl)c3)C2=O)c(C)n1-c1cccnc1	82.1	125.1*	0.7	14.5	nt
COc1cccc(NC(=O)C/C(C)=N/NC(=O)c2ccccc2Cl)c1	21.2	-1.0	-0.6	-27.4	19.9
CCCOC(=O)c1ccc(OCC(O)Cn2c(C)nc3ccccc32)cc1 (configuration not stated)	89.4*	nt	-4.0	-14.3	nt
CCN(CC)S(=O)(=O)c1ccc(N2CCOCC2)c(NC(=O)c2nn(C)c(=O)c3ccccc23)c1	26.7	nt	nt	nt	nt
CCOc1cc(/C=N/NC(=O)C(=O)NCc2ccc3c(c2)OCO3)ccc1OCC(=O)N1CCOCC1	-21.8	-3.1	-7.7	-9.1	-13.3
CN(C)N1C(N)=C(C#N)C(c2ccccc2)C2=C1CC(C)(C)CC2=O (configuration not stated)	12.9	1.7	-3.0	1.0	-10.7
O=C(CNc1cccc([N+](=O)[O-])c1)N/N=C/c1ccc([N+](=O)[O-])o1	17.5	92.9*	-2.0	-0.7	-0.1
CN1CCN(NC(=O)c2ccc(Br)c(S(=O)(=O)N3CCOCC3)c2)CC1	0.4	-11.7	-4.2	0.1	-9.0
CC(=O)OCC1OC(n2ccc3ccccc32)C(OC(C)=O)C(OC(C)=O)C1OC(C)=O (configuration not stated)	11.9	-4.0	-12.4	-3.0	0.1
COc1ccc(CCN2C(=S)N(C)C(=O)C2CC(=O)Nc2ccc(OC)cc2)cc1 (configuration not stated)	7.8	1.6	-16.6	9.0	96.8*
COc1c(Cl)cc(Cl)cc1/C=N/NC(=O)c1nnn(-c2nonc2N)c1CN1CCC(C)CC1	21.1	26.1	-4.0	23.2	21.6
Cc1cc(Cl)ccc1OCc1cn2cccnc2n1	-34.3	2.3	61.1*	-30.3	-16.2
CCOc1cc(N2CCOCC2)c(OCC)cc1NC(=O)c1nc2nc(C)cc(C)n2n1	7.3	-3.8	100.8*	9.7	-9.8
Cc1cc(C)nc(OC(C(=O)O)C(OCCc2ccccc2)(c2ccc(F)cc2)c2ccc(F)cc2)n1 (configuration not stated)	13.0	-0.8	27.6	20.5	9.7
COc1cccc(C2CC(c3ccc(NS(C)(=O)=O)cc3)=NN2C(=O)c2ccccc2)c1OC (configuration not stated)	23.3	4.0	102.9*	4.3	9.8
O[C@@H](c1cc(C(F)(F)F)nc2c(C(F)(F)F)cccc12)[C@H]1CCCCN1	9.7	-14.4	nt	-9.6	36.8
O=C(Nc1ccccc1)Nc1cc(Cl)cc(Cl)c1	66.5	69.8	-16.4	-8.0	80.9*
N#Cc1ccc(-c2ccc(Cl)cc2)nc1SCC(=O)c1cccc(Cl)c1	15.5	90.8*	-3.6	-35.3	10.3
Cc1cn(-c2cc(NC(=O)c3ccc(C)c(NC(=O)c4cccc(-c5cn[nH]c(=O)c5)c4)c3)cc(C(F)(F)F)c2)cn1	-38.3	4.8	34.2	-24.5	-3.6
SMILES	Shn3 inh set2	Beta apoptosis	Calb FLC	PfHsp90 set2	CSC inhib
COc1cccc(-c2cc3nc(-c4ccccc4)cc(N4CCCC(O)C4)n3n2)c1 (configuration not stated)	2.8	13.0	1.4	13.0	90.2*
NS(=O)(=O)c1cccc(NC(=O)CSc2nc3nc(-c4cccs4)cc(C(F)(F)F)c3c(=O)[nH]2)c1	-7.8	-2.3	8.8	-28.4	-3.6
CN1CCN(C(c2ccc(Br)cc2)c2cc(Cl)c3cccnc3c2O)CC1 (configuration not stated)	?	73.0	89.9*	107.3*	110.9*
COc1ccc(-c2cc(=Nc3c(C)n(C)n(-c4ccccc4)c3=O)c3ccccc3o2)cc1	-88.7	2.5	3.7	-21.1	-2.3
Cc1ccc(-n2c(C)cc(/C([O-])=C(/C(=S)Nc3ccc(F)c(Cl)c3)[n+]3ccccc3)c2C)cc1	0.3	nt	110.1*	nt	-1.7
C[C@@H]1CC[C@]2(C(=O)O)CC[C@]3(C)C(=CCC4[C@@]5(C)CC[C@H](O)[C@@](C)(C(=O)O)C5CC[C@]43C)C2[C@]1(C)O (some centres not stated)	-15.1	-9.1	nt	-11.6	-14.0
O=C1c2ccccc2C(=O)c2c(NCCCN(CCO)CCO)cccc21	-3.8	nt	-10.1	32.9	nt
O=C1N(c2ccccc2)C[C@@H]2C[C@@H](c3cc4ccccc4o3)N3CCC[C@@]123	97.2*	nt	-6.3	8.3	nt
Oc1c(C(Nc2nccs2)c2ccc(C(F)(F)F)cc2)ccc2cccnc12 (configuration not stated)	77.7	nt	102.5*	102.0*	nt
C=C(C)C1Cc2c(C)nn(-c3cccc4ccccc34)c2C1 (configuration not stated)	15.9	65.6	-22.1	-1.5	95.6*
O=S(=O)(Nc1cccc2cccnc12)c1ccc(S(=O)(=O)N2CCCC2)cc1	26.8	52.6	96.4*	-59.0	45.4
c1csc(CNc2ncnc3sccc23)c1	89.2*	79.9*	84.6*	18.4	-1.3
O=c1cc(-c2ccc(O)cc2)oc2ccc3ccccc3c12	?	45.2	nt	8.2	89.9*
Cc1cc(C)n2nc(SCc3cccc(S(=O)(=O)N(C)C)c3)nc2n1	81.0	nt	2.9	1.8	16.7
CCN1/C(=C/C=C/c2sc3ccccc3[n+]2CC)Sc2ccccc21	94.8*	100.6*	26.7	19.8	79.2*
CC1=C(/C=C/C(C)=C/C=C/C(C)=C/C(=O)Nc2ccc(O)cc2)C(C)(C)CCC1	58.0	-1.0	nt	0.1	104.5*
C[C@@H]1CC=C[C@H]2[C@H]1C(=O)N(Cc1ccccc1)[C@H]2c1cccc([N+](=O)[O-])c1	86.6*	-20.8	2.7	5.6	-2.7
